Screens (PubChem)
The entries come from a sample that favours hits as a whole.
LmPK inh – qHTS Assay for Inhibitors of Leishmania Mexicana Pyruvate Kinase (LmPK). Potency, µM (highest dose often 57.5 µM), actives largely listed as inhibitors. Q27686. hit rate 0.37% among 290,000. purified LmPK, Kinase-Glo ATP luminescence, 1 h
Target sequence (Q27686 whole entry, looked up): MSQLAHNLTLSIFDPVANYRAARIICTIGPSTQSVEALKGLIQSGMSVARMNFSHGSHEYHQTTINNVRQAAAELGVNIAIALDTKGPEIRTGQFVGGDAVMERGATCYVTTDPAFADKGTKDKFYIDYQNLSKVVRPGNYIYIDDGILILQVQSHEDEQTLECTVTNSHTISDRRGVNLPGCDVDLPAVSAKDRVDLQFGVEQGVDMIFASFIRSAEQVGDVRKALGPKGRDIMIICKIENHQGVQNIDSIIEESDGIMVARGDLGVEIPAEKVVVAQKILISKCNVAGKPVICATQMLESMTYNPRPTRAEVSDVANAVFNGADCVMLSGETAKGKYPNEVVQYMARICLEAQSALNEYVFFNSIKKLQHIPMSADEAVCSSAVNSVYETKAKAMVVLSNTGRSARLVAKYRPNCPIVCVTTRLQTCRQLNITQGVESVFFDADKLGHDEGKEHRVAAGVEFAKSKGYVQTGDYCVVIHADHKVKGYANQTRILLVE
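Pyruvate kinase activity monitored as ATP production (luciferase luminescence). Conditions: 0.1 nM enzyme, 0.5 mM PEP, 0.1 mM ADP, 1 h, RT; normalized against uninhibited and no-enzyme wells.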
Shiga inhibitor – A qHTS for Small Molecule Inhibitors of Shiga Toxin; hit rate 9.2% among 290,000; inhibition, % at 38.7 µM; Vero cells, Shiga toxin protein synthesis inhibition reporter; in the data active = inhibition mostly above about 28%, no sharp cut-off; inactive = mostly below about 43%
FBPA Giardia inh – qHTS Assay for Inhibitors of Fructose-1,6-bisphosphate Aldolase from Giardia Lamblia; hit rate 0.71% among 290,000; AID 2451, 2010; Potency, µM (doses to about 59.6 µM), usual class: inhibitors; A8B2U2; purified Giardia FBPA; also: nearly all actives have a fitted effect of over 55% in size
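40 nM FBPA preincubated 10 min at RT with compound (up to 57.5 uM final), then substrate plus GAPDH/TPI/NAD/arsenate coupling and diaphorase/resazurin added. Fluorescence read after 20 min at RT, 525/598 nm.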
TbPYK inhibitor – qHTS of Trypanosoma Brucei Inhibitors; Potency, µM (doses to about 76.8 µM), most hits filed as inhibitors; hit rate 0.12% among 410,000; AID 624173, 2012; pyruvate kinase (Trypanosoma brucei), Q57TT1; TbPYK enzyme, Kinase-Glo Plus ATP luminescence, 45 min; also: nearly all actives have a fitted effect of over 50% in size
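Activity of T. brucei pyruvate kinase was followed by Kinase-Glo Plus luminescence after the enzyme reacted 45 min at room temperature with 130 uM ADP (final) and substrate. Test compounds were added before ADP at multiple concentrations.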
CHX counter – Cycloheximide Counterscreen for Small Molecule Inhibitors of Shiga Toxin; cell reporter, cycloheximide protein synthesis inhibition counterscreen; max response, %; hit rate 12% among 300,000; AID 2314, 2010; in the data active = max response mostly above about 13%, no sharp cut-off; inactive = mostly below about 14%; also: read at 38.3 µM for the half of the compounds with a filed dose
RE007 growth inh – qHTS Assay for Inhibitors of the HIV-1 protein Vpr; Potency, µM (titrated, usually from 92.2 µM), most hits filed as inhibitors; hit rate 0.21% among 360,000; S. pombe RE007 Vpr strain, BacTiter-Glo ATP luminescence, 24 h; active = well fitted falling curve with a large enough effect; inconclusive = small, poorly fitted or top-dose-only effect; inactive = no such curve, though single readings can be large or run the other way; also: nearly all actives have a fitted effect of over 50% in size
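Fission yeast strain RE007, carrying one chromosomally integrated HIV-1 vpr copy, was seeded at OD 0.01 in PMG+AL medium with 23 nL pinned compound. After 24 h at 30 °C and 99% humidity, viability was read by BacTiter-Glo luminescence.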
Of the large screens only hits and unclear results are named; the others gave an inactive call. Unless noted, calls follow the shape of the dose curve; as a rule, active = well fitted curve in the direction sought with a large enough effect; inconclusive = small, poorly fitted or top-dose-only effect, or another doubt; inactive = no such curve, though single readings can be large; an effect the other way counts as inactive or inconclusive.

COc1ccc(N(CC(=O)Nc2cccc(SC)c2)S(C)(=O)=O)cc1	Shiga inhibitor 49, CHX counter 23
O=C(/C=C/c1ccc2ccccc2c1)c1ccoc1	Shiga inhibitor 53, CHX counter 34
COc1nc(-c2ccccc2)ccc1-c1noc(C)n1	Shiga inhibitor 72, CHX counter 62
COc1cccc2c1OCC(C(=O)OCc1cccnc1)=C2	CHX counter 15
Cc1cccc(NC(=O)c2cnn(-c3ccccc3)c2-n2cccc2)c1C	none (no result: LmPK inh, Shiga inhibitor, FBPA Giardia inh, CHX counter, RE007 growth inh)
COC(=O)c1cc(Cl)c(NC(=O)C(C)C)cc1OC	none
CCOC(=O)c1nc2sc3c(c2c(=O)[nH]1)CCC(C)C3 (centres undefined)	none
COc1ccc(NC(=O)C2=Cc3cccc(OC)c3OC2)cc1	Shiga inhibitor 60, CHX counter 31
CC(=NCc1ccco1)c1c(O)n(C2CCCCC2)c(=O)[nH]c1=O	none
Fc1ccc(N/N=C2/CCSc3sccc32)c(F)c1	Shiga inhibitor 28, CHX counter 15
O=C(N/C(=C/c1ccc(Br)cc1)c1nc2ccccc2[nH]1)c1ccco1	Shiga inhibitor 51, CHX counter 15
O=[N+]([O-])c1ccc(N2CCN(c3ccccc3O)CC2)c(Cl)c1	Shiga inhibitor 133.1, FBPA Giardia inh inconclusive, CHX counter 47.7, RE007 growth inh inconclusive
CC(C)c1ccc(N(C(=O)c2csnn2)C(C(=O)NC2CCCC2)c2ccncc2)cc1 (centres undefined)	Shiga inhibitor 66, CHX counter 30
CCOC(=O)c1sc2ccccc2c1S(=O)(=O)Nc1ccc(CC)cc1	none (no result: LmPK inh, Shiga inhibitor, FBPA Giardia inh, CHX counter, RE007 growth inh)
COc1ccc(C=C2NC(=S)NC2=O)cc1	none (no result: LmPK inh, Shiga inhibitor, FBPA Giardia inh, CHX counter)
CC(=O)Nc1nc(-c2ccc3c(c2)CCN3C(=O)C2CC2)c(C)s1	none (no result: FBPA Giardia inh)
Cc1ccc(Cl)cc1N1C(=O)N(Cc2ccc(C#N)cc2)c2ccccc2S1(=O)=O	none (no result: LmPK inh, Shiga inhibitor, FBPA Giardia inh, CHX counter, RE007 growth inh)
CSc1ccc(C(O)c2ncc(-c3ccccc3F)[nH]2)cc1 (centres undefined)	none (no result: LmPK inh, Shiga inhibitor, FBPA Giardia inh, CHX counter)
COc1ccc2c(c1)sc1ncc(C(=O)NCc3cccc(C)c3)c(=O)n12	none (no result: LmPK inh, Shiga inhibitor, FBPA Giardia inh, CHX counter, RE007 growth inh)
Fc1ccc(N/N=C2/CC(c3ccccc3)Oc3ccccc32)c(F)c1 (centres undefined)	Shiga inhibitor 52.2, CHX counter 26.1
COc1ccc(-c2cc(C(=O)N3CCCCCC3)no2)cc1	Shiga inhibitor 70, CHX counter 20
O=C(CSc1nc2ccccc2s1)CSc1nc2ccccc2s1	none
O=C(NCc1ccccc1Cl)C1CCCN(C(=O)c2cnn(-c3ccc(F)cc3)c2-n2cccc2)C1 (centres undefined)	none (no result: LmPK inh, Shiga inhibitor, FBPA Giardia inh, CHX counter, RE007 growth inh)
CCOc1ccc(Cn2c(CNS(=O)(=O)c3ccc(C(C)(C)C)cc3)nc3cccnc32)cc1	none (no result: LmPK inh, Shiga inhibitor, FBPA Giardia inh, CHX counter, RE007 growth inh)
O=C(C[C@@H]1C/C=C/CCCC(=O)O[C@H](c2ccccc2)CNC1=O)N[C@H](CO)Cc1ccccc1	none (no result: LmPK inh, Shiga inhibitor, FBPA Giardia inh, CHX counter)
CCOc1ccc2nc(N3CCCC(C(=O)NCCCN4CCCCC4)C3)sc2c1 (centres undefined)	Shiga inhibitor 36, CHX counter 20 (no result: FBPA Giardia inh)
COc1ccc2[nH]c(=O)c(-c3nnn(-c4ccc(Cl)nc4)n3)cc2c1	none (no result: LmPK inh, Shiga inhibitor, FBPA Giardia inh, CHX counter)
Cc1[nH]c2ccccc2c1/C=C(\C#N)C(=O)NCC1CCCO1 (centres undefined)	CHX counter 18
CN(C)c1ccc(C(=O)n2nnc3ccccc32)cc1	Shiga inhibitor 116, CHX counter 57
CC(=O)c1cccc(NC(=O)CCC2CCCC2)c1	CHX counter 25.4
O=C(NCc1ccco1)c1ccc(OCC2CCCO2)cc1 (centres undefined)	CHX counter 20 (no result: TbPYK inhibitor)
COc1cccc(-n2c(=O)c3c(C)c(C)sc3n(CC(=O)Nc3ccccc3OC)c2=O)c1	none (no result: LmPK inh, Shiga inhibitor, FBPA Giardia inh, CHX counter, RE007 growth inh)
Cc1ccc(CNC(=O)CCN2C(=O)COc3ccc(C)cc32)cc1	none (no result: LmPK inh, Shiga inhibitor, FBPA Giardia inh, CHX counter, RE007 growth inh)
Cc1ccc2oc(=O)c(/C=C(\O)C(C)(C)C)nc2c1	none
O=C(Nc1ccccc1N1CCOCC1)c1ccc(Cl)c(S(=O)(=O)NCc2ccco2)c1	CHX counter 28
O=C(CNc1ccccc1OC(F)F)N1CCc2ccccc21	Shiga inhibitor 45, CHX counter 32
CCSc1ccc(-c2cccc([N+](=O)[O-])c2)nn1	Shiga inhibitor active, CHX counter 52.7
COc1ccccc1/C=C/C(=O)NNC(=O)c1cccs1	Shiga inhibitor 70.9, CHX counter 26.3
Cc1ccc(NC(=O)C2CCCN(c3nc4ccccc4s3)C2)c(C)c1 (centres undefined)	none (no result: LmPK inh, Shiga inhibitor, FBPA Giardia inh, CHX counter, RE007 growth inh)
COc1ccc(CNC(=O)C(c2ccco2)N(C(=O)c2ccccn2)c2ccccc2)cc1 (centres undefined)	Shiga inhibitor 84, CHX counter 38
CC[C@H](C)[C@H](NC(=O)[C@H](C)NC(=O)[C@H](Cc1cnc[nH]1)NC(=O)[C@@H]1CCCN1C(=O)CNC(=O)[C@H](CC(C)C)NC(=O)[C@H](CC(C)C)NC(=O)[C@H](Cc1ccc(O)cc1)NC(=O)CNC(=O)[C@H](C)NC(=O)[C@H](CO)NC(=O)[C@H](CC(N)=O)NC(=O)[C@H](CC(C)C)NC(=O)[C@@H](NC(=O)[C@H](Cc1c[nH]c2ccccc12)NC(=O)CN)[C@@H](C)O)C(=O)O	none (no result: LmPK inh, TbPYK inhibitor, RE007 growth inh)
Cc1cccc(C(=O)Nc2sc3c(c2C(=O)NC(C)C)CCCC3)c1	none (no result: LmPK inh, Shiga inhibitor, FBPA Giardia inh, CHX counter, RE007 growth inh)
CCn1nc(C)c(CCN(C)C(=O)Nc2cc(C)cc(C)c2)c1C	none (no result: LmPK inh, Shiga inhibitor, FBPA Giardia inh, CHX counter, RE007 growth inh)
N#Cc1c(-c2ccc(F)cc2)ccnc1N1CCOCC1	CHX counter 18.5
CCOC(=O)C1(C)CCCCCN1C(=O)c1ccc(C(F)(F)F)nc1C (centres undefined)	none (no result: LmPK inh, Shiga inhibitor, FBPA Giardia inh, CHX counter)
CCOc1ccc(OCC)c(NC(=O)CCS(=O)(=O)c2ccc(Br)s2)c1	CHX counter 14.9
CCOC(=O)c1cnc2c(C)cccc2c1NCc1ccco1	Shiga inhibitor 37, CHX counter 24
Cc1cccc(OCCC(=O)NCC(=O)Nc2cccc(C)c2C)c1	FBPA Giardia inh 16µM
CC(=O)C1C(c2ccc([N+](=O)[O-])cc2)c2c(noc2C)CC1(C)O (centres undefined)	none
Fc1cccc(C[n+]2csc3ccccc32)c1	TbPYK inhibitor inconclusive
Nc1nnc(-c2ccc(Cl)cc2)o1	none
Cc1nc2ccc(NC(=O)CCC3CCCC3)cc2s1	Shiga inhibitor 96.8, CHX counter 45.1
CC(=O)Nc1ccc(-c2csc(-c3cccnc3)n2)cc1	Shiga inhibitor 111, CHX counter 72
